Test results as given in PubChem BioAssay.
The source made the active and inactive calls.

Legend:
[1] = compounds binding Alexa647 anti-His antibody – biochemical, small-molecule microarray, 635 nm fluorescence, artefact control for SMM control protein annotation, primary screen (AID 1128); conditions: higher = more signal;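 further: score merges feature fluorescence with signal-to-noise for each printed compound spot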
[2] = system: Human papillomavirus type 1a E7 protein (residues 1-88); experiment: HPV1a E7 small-molecule binders, primary screen, biochemical, small-molecule microarray, residues 1-88, 635 nm (AID 1129); conditions: small-molecule microarray binding, fluorescence 635 nm; higher = more signal
[3] = target: Focal adhesion kinase 1 (Homo sapiens) (UniProt Q05397); experiment: PTK2 protein binding on printed compound slides – biochemical, small-molecule microarray, 635/667 nm fluorescence, BSA, DTT, primary screen (AID 1130); conditions: 635 nm fluorescence, higher = more signal;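 further: composite of spot emission at 667 nm and signal to noise over triplicate slides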
[4] = system: Fibrinogen (Alexa647-labelled); experiment: Alexa647-fibrinogen binding to printed small molecules – biochemical, small-molecule microarray, 635/667 nm fluorescence, artefact control for SMM control-protein annotation, profiling panel (AID 1131); conditions: fibrinogen-A647 binding fluorescence, higher = more signal;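 further: z-score merges 667 nm fluorescence with per-spot signal-to-noise over triplicate slides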
[5] = target: Follistatin (Homo sapiens) (UniProt P19883); experiment: FST protein binding to printed compounds – biochemical, small-molecule microarray, 635/667 nm fluorescence, primary screen (AID 1132); conditions: 635 nm fluorescence, higher = more signal
[6] = target: Fibroblast growth factor 2 (Homo sapiens) (UniProt P09038); experiment: basic fibroblast growth factor binding to printed compounds – biochemical, small-molecule microarray, 635/667 nm fluorescence, primary screen (AID 1133); conditions: FGF2, fluorescence 635/667, higher = more signal
[7] = JC-1 mitochondrial potential readout, lung cancer cells – cell-based, A549, JC-1 fluorescence, basal, 24 h, 100 nL, profiling panel (AID 1138); conditions: higher = more signal;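 further: A549 lung adenocarcinoma cells under basal conditions with no added stimulus; test concentration not given here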
Lefty1 = Lefty1 protein binding to printed compounds – biochemical, small-molecule microarray, 635/667 nm fluorescence, primary screen (AID 1139); conditions: fluorescence 635/667, higher = more signal
[8] = system: wheat germ agglutinin (Triticum aestivum), Alexa647-labelled; experiment: Alexa647-WGA lectin binding to printed small molecules – biochemical, small-molecule microarray, 635/667 nm fluorescence, artefact control for SMM control-protein annotation, profiling panel (AID 1140); conditions: WGA-A647 binding, 635 nm fluorescence, higher = more signal;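 further: score merges 667 nm feature emission with signal to noise over triplicate slides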
[9] = target: Luciferin 4-monooxygenase (Photinus pyralis) (UniProt P08659); experiment: inhibition of purified Photinus pyralis luciferase – biochemical, luminescence, purified enzyme, 2006 set, primary screen (AID 1141); conditions: purified firefly luciferase, SteadyGlo luminescence, 30 min; higher = more signal, called active from +8 up or from −8 down;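 further: cell-free assay with purified firefly luciferase at 100 ng per well in PBS; test concentration not given here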
Chain of Luciferin 4-monooxygenase (Photinus pyralis) (P08659 whole entry, looked up): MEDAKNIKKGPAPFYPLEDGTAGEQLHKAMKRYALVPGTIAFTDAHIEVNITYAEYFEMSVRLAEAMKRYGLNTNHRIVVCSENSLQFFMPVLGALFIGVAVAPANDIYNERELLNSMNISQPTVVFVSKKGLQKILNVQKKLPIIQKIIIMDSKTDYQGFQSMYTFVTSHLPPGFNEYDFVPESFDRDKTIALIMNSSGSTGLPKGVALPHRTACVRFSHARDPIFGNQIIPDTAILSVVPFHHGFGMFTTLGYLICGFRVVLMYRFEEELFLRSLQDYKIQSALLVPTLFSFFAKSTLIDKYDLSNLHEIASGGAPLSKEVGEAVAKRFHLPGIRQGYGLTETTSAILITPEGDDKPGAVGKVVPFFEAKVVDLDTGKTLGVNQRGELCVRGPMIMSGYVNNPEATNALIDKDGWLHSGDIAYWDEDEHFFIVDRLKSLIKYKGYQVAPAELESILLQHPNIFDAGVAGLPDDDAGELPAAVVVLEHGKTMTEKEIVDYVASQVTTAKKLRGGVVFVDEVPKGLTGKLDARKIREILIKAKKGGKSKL

Chain of Focal adhesion kinase 1 (Homo sapiens) (Q05397 whole entry, looked up): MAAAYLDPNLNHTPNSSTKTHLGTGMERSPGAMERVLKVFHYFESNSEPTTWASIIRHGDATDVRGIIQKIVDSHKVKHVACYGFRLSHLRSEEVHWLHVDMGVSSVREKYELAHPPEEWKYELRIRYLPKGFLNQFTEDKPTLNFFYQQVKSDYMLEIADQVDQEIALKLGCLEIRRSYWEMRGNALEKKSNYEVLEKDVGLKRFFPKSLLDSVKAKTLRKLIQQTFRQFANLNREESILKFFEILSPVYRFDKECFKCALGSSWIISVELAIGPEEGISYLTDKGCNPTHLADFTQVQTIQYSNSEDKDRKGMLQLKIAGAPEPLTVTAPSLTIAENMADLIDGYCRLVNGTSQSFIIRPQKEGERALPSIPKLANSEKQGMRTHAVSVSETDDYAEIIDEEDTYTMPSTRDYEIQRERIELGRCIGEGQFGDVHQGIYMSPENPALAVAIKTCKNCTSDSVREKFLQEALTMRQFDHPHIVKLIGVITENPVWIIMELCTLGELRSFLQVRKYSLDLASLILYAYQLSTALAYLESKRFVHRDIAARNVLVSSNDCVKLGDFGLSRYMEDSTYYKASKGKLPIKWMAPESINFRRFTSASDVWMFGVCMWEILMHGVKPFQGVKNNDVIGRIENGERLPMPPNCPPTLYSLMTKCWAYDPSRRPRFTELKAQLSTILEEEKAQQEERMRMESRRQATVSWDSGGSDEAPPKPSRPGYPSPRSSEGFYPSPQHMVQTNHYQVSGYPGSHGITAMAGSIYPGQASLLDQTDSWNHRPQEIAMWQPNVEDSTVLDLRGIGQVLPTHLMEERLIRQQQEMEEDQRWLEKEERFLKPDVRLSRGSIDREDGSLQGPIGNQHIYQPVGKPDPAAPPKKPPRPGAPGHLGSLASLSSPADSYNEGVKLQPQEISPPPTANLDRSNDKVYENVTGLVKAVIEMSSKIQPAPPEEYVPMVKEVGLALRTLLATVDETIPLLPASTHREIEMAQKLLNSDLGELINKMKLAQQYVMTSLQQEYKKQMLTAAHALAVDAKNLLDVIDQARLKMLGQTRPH
Chain of Fibroblast growth factor 2 (Homo sapiens) (P09038 whole entry, looked up): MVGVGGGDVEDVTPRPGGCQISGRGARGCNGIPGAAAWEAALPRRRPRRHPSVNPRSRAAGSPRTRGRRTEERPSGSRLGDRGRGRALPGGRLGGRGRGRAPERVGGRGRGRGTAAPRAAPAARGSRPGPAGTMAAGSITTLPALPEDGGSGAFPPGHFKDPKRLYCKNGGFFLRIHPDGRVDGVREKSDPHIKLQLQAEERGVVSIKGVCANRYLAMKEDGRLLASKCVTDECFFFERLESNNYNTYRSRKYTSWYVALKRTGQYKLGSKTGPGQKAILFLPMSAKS
Chain of Follistatin (Homo sapiens) (P19883 whole entry, looked up): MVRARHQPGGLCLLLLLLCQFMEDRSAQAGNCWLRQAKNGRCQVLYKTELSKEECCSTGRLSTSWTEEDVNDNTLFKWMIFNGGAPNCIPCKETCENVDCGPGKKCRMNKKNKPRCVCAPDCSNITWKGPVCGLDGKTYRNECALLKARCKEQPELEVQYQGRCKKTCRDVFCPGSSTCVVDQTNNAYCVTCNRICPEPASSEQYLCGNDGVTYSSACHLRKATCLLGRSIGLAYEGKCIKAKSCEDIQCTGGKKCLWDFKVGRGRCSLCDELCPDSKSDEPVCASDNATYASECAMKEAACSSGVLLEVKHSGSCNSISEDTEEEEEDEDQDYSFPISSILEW

COc1ccc([C@H]2C[C@H]3C(Br)=C[C@@]2(CO)C(=O)[C@]32CO2)cc1
composite z-score [1]: -0.436
composite z-score [2]: -0.99
composite z-score [3]: 0.125
composite z-score [4]: 0.281
composite z-score [5]: -0.0737
composite z-score [6]: -0.441
z-score [7]: -0.592
composite z-score (Lefty1): -0.271
composite z-score [8]: 0.138
z-score [9]: 0.601 (inactive)

CC(C)CNC(=O)[C@@]1(Cc2ccccc2I)c2ccccc2C(=O)N(Cc2ccccc2C(F)(F)F)[C@H]1c1ccc(CO)cc1
composite z-score [1]: 0.657
composite z-score [2]: 0.0788
composite z-score [3]: -0.287
composite z-score [4]: -0.105
composite z-score [5]: -0.239
composite z-score [6]: -0.217
z-score [7]: -0.171
composite z-score (Lefty1): -0.639
composite z-score [8]: 0.34
z-score [9]: 0.654 (inactive)

CCOC(=O)C[C@H]1[C@H](OC(=O)c2ccc(C(=O)c3ccccc3)cc2)[C@@H](NC(=O)Cc2ccc(OC)cc2)c2cc(OCCCO)ccc2N1C(=O)c1ccc2ccccc2n1
composite z-score [1]: 0.325
composite z-score [2]: 0.727
composite z-score [3]: -0.314
composite z-score [4]: 0.858
composite z-score [5]: 0.513
composite z-score [6]: 0.312
z-score [7]: 0.842
composite z-score (Lefty1): 0.735
composite z-score [8]: -0.028
z-score [9]: -0.849 (inactive)

CCN(CC)c1ccc(N2CC=CC34O[C@@H]5C=CCOC(=O)[C@@H]5[C@H]3C(=O)N(CCCCCCO)[C@@H]4C2=O)cc1 (stereo not given in full)
composite z-score [1]: 0.449
composite z-score [2]: -0.202
composite z-score [3]: -0.148
composite z-score [4]: -1.57
composite z-score [5]: -0.0283
composite z-score [6]: -0.666
z-score [7]: 0.262
composite z-score (Lefty1): 0.436
composite z-score [8]: -0.0009
z-score [9]: -3.88 (inactive)

C=CCNC(=O)[C@@H]1[C@H]2C(=O)O[C@H](c3ccccc3)[C@H](c3ccccc3)N2[C@H](c2ccc(OCCO)cc2)[C@@]12C(=O)N(C(=O)OCCOC)c1ccc(C#CCNC(N)=O)cc12
composite z-score [1]: 1.26
composite z-score [2]: 1.17
composite z-score [3]: 0.613
composite z-score [4]: 0.82
composite z-score [5]: 1.38
composite z-score [6]: 1.34
z-score [7]: -0.746
composite z-score (Lefty1): 0.947
composite z-score [8]: 0.94
z-score [9]: -0.94 (inactive)

CO[C@H]1O[C@H](CO)[C@@H](OC(=O)Nc2ccccc2-c2ccccc2)[C@H](OC(=O)Nc2ccccc2-c2ccccc2)[C@@H]1OC(=O)Nc1ccccc1-c1ccccc1
composite z-score [1]: 0.747
composite z-score [2]: 1.23
composite z-score [3]: 0.993
composite z-score [4]: 0.906
composite z-score [5]: 1.2
composite z-score [6]: 0.814
z-score [7]: -0.00054
composite z-score (Lefty1): 0.55
composite z-score [8]: 0.827
z-score [9]: -0.858 (inactive)

C=CC[C@]12N=C(c3ccc(OCCCO)cc3)O[C@H]1c1ccccc1N(CCS(=O)(=O)c1ccccc1)C2=O
composite z-score [1]: 1.66
composite z-score [2]: 1.23
composite z-score [3]: 0.472
composite z-score [4]: 0.971
composite z-score [5]: 1.15
composite z-score [6]: 1.38
z-score [7]: 0.337
composite z-score (Lefty1): 1.05
composite z-score [8]: 0.97
z-score [9]: -12.4 (active)

CC(=O)n1cc(C(O)C2C=CC3C(=O)NC(=O)C3N2Nc2ccccn2)c2ccccc21 (stereo not given)
composite z-score [1]: 0.426
composite z-score [2]: 0.355
composite z-score [3]: 1.74
composite z-score [4]: 0.0552
composite z-score [5]: 0.242
composite z-score [6]: -0.219
z-score [7]: 0.471
composite z-score (Lefty1): -0.0259
composite z-score [8]: 0.0414
z-score [9]: -1.35 (inactive)

CCCNC(=O)[C@@]1(Sc2ccc(C)cc2)CC(=O)N(Cc2ccccc2C(F)(F)F)[C@@H]1c1ccc(CO)cc1I
composite z-score [1]: -0.132
composite z-score [2]: 0.934
composite z-score [3]: 0.0382
composite z-score [4]: 0.956
composite z-score [5]: 1.36
composite z-score [6]: 0.76
z-score [7]: -0.722
composite z-score (Lefty1): 0.849
composite z-score [8]: 0.28
z-score [9]: 0.262 (inactive)

O=C1O[C@@H](c2ccccc2)[C@@H](c2ccccc2)N2[C@@H](c3ccccc3OCCO)[C@]3(C(=O)Nc4ccccc43)[C@@H](C(=O)O)[C@H]12
composite z-score [1]: 0.969
composite z-score [2]: 0.718
composite z-score [3]: 0.66
composite z-score [4]: 0.882
composite z-score [5]: -0.0086
composite z-score [6]: -0.166
z-score [7]: -0.184
composite z-score (Lefty1): -0.474
composite z-score [8]: 0.56
z-score [9]: -1.55 (inactive)

O=C1C[C@@](C(=O)NCc2ccccc2)(c2ccc([N+](=O)[O-])cc2)[C@@H](c2ccc(CO)cc2)N1CC12CC3CC(CC(C3)C1)C2
composite z-score [1]: 0.729
composite z-score [2]: 1.19
composite z-score [3]: 1.42
composite z-score [4]: -0.151
composite z-score [5]: 1.33
composite z-score [6]: 1.46
z-score [7]: 1.44
composite z-score (Lefty1): 0.943
composite z-score [8]: 0.162
z-score [9]: -0.756 (inactive)

COc1cc2c(cc1O)C=[N+](Cc1cc3c(cc1Br)OCO3)CC2
composite z-score [1]: -0.954
composite z-score [2]: -1.07
composite z-score [3]: -0.626
composite z-score [4]: -2.07
composite z-score [5]: -0.174
composite z-score [6]: -0.659
z-score [7]: -0.784
composite z-score (Lefty1): -0.553
composite z-score [8]: 0.248
z-score [9]: 0.807 (inactive)

O=C1OCCC/C=C\[C@H]2OC34C=CCN(c5ccc6ccccc6c5)C(=O)[C@H]3N(CCCCCO)C(=O)[C@@H]4C12 (stereo not given in full)
composite z-score [1]: -0.268
composite z-score [2]: -1.62
composite z-score [3]: -0.24
composite z-score [4]: -0.582
composite z-score [5]: -0.472
composite z-score [6]: -1.06
z-score [7]: -0.168
composite z-score (Lefty1): -0.343
composite z-score [8]: -0.753
z-score [9]: 0.118 (inactive)

O=C1C2C=CC(C(O)c3c(F)cccc3Cl)N(Nc3ccccc3F)C2C(=O)N1c1ccccc1 (stereo not given)
composite z-score [1]: 0.236
composite z-score [2]: 1.23
composite z-score [3]: 0.631
composite z-score [4]: 0.926
composite z-score [5]: 1.09
composite z-score [6]: 0.793
z-score [7]: 0.353
composite z-score (Lefty1): -0.199
composite z-score [8]: 0.702
z-score [9]: -0.059 (inactive)

COCC(=C=CC[C@H](O)c1cccc(OCCO)c1)CCO
composite z-score [1]: -0.115
composite z-score [2]: 0.0665
composite z-score [3]: -0.0436
composite z-score [4]: -0.535
composite z-score [5]: 1.32
composite z-score [6]: 0.131
z-score [7]: -0.0195
composite z-score (Lefty1): 1.48
composite z-score [8]: -0.262
z-score [9]: 0.415 (inactive)

CCCC(=O)N(CCc1c[nH]c2ccccc12)[C@@H]1CC(C(=O)NCCO)=C[C@H](Oc2c(I)cc(CO)cc2OC)[C@H]1O
composite z-score [1]: -0.156
composite z-score [2]: -0.064
composite z-score [3]: -0.185
composite z-score [4]: -1.04
composite z-score [5]: 0.0919
composite z-score [6]: 0.289
z-score [7]: 1.13
composite z-score (Lefty1): 0.0596
composite z-score [8]: 0.302
z-score [9]: -0.437 (inactive)

CS(=O)(=O)CCOC(=O)C1=CC(CCCO)=CC(c2ccc(CN3CCCC3)cc2)N(Cc2cccc(OC(F)(F)F)c2)C=C1C(=O)OCCS(C)(=O)=O (stereo not given)
composite z-score [1]: 1.26
composite z-score [2]: 1.09
composite z-score [3]: 0.366
composite z-score [4]: 0.675
composite z-score [5]: 0.962
composite z-score [6]: 0.964
z-score [7]: 3.17
composite z-score (Lefty1): 0.889
composite z-score [8]: 0.404
z-score [9]: -2.68 (inactive)

[N-]=[N+]=Nc1ccccc1C[C@@]1(C(=O)N2CCCCC2)N=C(c2ccc(OCCCO)cc2)O[C@@H]1c1ccccc1N=[N+]=[N-]
composite z-score [1]: 2.17
composite z-score [2]: 1.19
composite z-score [3]: 0.362
composite z-score [4]: 0.98
composite z-score [5]: 1.29
composite z-score [6]: 0.592
z-score [7]: -1.21
composite z-score (Lefty1): -0.271
composite z-score [8]: 1.3
z-score [9]: -2.39 (inactive)

CCC(CC)C(O)C1C=CC2C(=O)N(c3ccccc3)C(=O)C2N1Nc1ccccc1 (stereo not given)
composite z-score [1]: 1.51
composite z-score [2]: 1.25
composite z-score [3]: 0.633
composite z-score [4]: 1
composite z-score [5]: 1.06
composite z-score [6]: 0.514
z-score [7]: -0.117
composite z-score (Lefty1): 0.858
composite z-score [8]: 1.03
z-score [9]: -1.9 (inactive)

O=C1NC(=O)C2C1C=CC(C(O)c1ccc(I)cc1)N2Nc1ccccn1 (stereo not given)
composite z-score [1]: 2.1
composite z-score [2]: 0.134
composite z-score [3]: 0.675
composite z-score [4]: 0.791
composite z-score [5]: 0.367
composite z-score [6]: -0.109
z-score [7]: -0.279
composite z-score (Lefty1): -0.19
composite z-score [8]: 1.23
z-score [9]: -0.759 (inactive)

O=C(NC1CC1)[C@@H]1c2ccccc2C(=O)N(Cc2cc(F)cc(C(F)(F)F)c2)[C@H]1c1ccc(CO)cc1
composite z-score [1]: 1.23
composite z-score [2]: -0.454
composite z-score [3]: 0.315
composite z-score [4]: -0.399
composite z-score [5]: 0.542
composite z-score [6]: -0.258
z-score [7]: 0.739
composite z-score (Lefty1): -0.396
composite z-score [8]: 0.569
z-score [9]: -0.124 (inactive)

C=C(CCCC)/C(=C/C[C@@H](OC(C)=O)c1cccc(OCCO)c1)c1cnc2ccccc2c1
composite z-score [1]: 1.35
composite z-score [2]: 0.157
composite z-score [3]: -0.0542
composite z-score [4]: 0.0837
composite z-score [5]: 1.4
composite z-score [6]: 1.18
z-score [7]: 0.908
composite z-score (Lefty1): 1.37
composite z-score [8]: 0.978
z-score [9]: -0.245 (inactive)
